# Measurements reported in PubChem BioAssay.
# Active and inactive are the calls of the source.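 How the source made its calls, unless noted: active means inhibition at or above 50% at 10 µM; inactive means inhibition below 50%.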
# Key:
# [1] = inhibitors of TNFa-induced NFkB p65 translocation, primary screen, imaging, HUVEC, MLSMR starter and 10KST1 sets (AID 438;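 active means inhibition above 20% together with a positive visual image hit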;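 further: compound added about 3h40 before a 20 min TNFalpha stimulation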;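 on inhibition: signal is the nuclear over cytoplasmic p65 intensity ratio per well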); details: HUVEC TNFa-induced p65 nuclear translocation; cell count: measured here: nuclei count (cytotoxicity indicator), at 2.08 µM; inhibition: at 2 µM, stronger effect = higher value, 0% TNFa-plus-vehicle, 100% no-TNFa wells
# [2] = reduction of polyQ htt aggregates in cells – imaging, exon1htt(103Q)mCFP cells, high-content imaging, primary screen (AID 483;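 active means visual image review flags a hit and inhibition of aggregation exceeds 20%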;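 further: compound exposure lasted 3 days before fixation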;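 on nuclei count: percent of the per-plate median nuclei count of sample wells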); details: exon1htt(103Q)mCFP cell line, aggregate imaging, at 2 µM; inhibition of aggregation: stronger effect = higher value; nuclei count: measured here: cell count, toxicity
# [3] = endothelial E-selectin expression blockers – imaging, HUVEC, immunofluorescence, MLSMR starter and 10KST1 sets, primary screen (AID 487;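 active means visually confirmed hit in the image check and inhibition above 20%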;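 on inhibition: signal is fraction of cell area covered by stained E-selectin grains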;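 on nuclei count: 100% = median nuclei count of all wells on the same plate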); details: HUVEC TNFalpha-induced E-selectin immunofluorescence imaging, at 2 µM; inhibition: stronger effect = higher value; nuclei count: measured here: cell number, toxicity
# [4] = biological target: Voltage-gated potassium channel subunit beta-2 (Rattus norvegicus) (UniProt P62483); assay: inhibitors of rat Kvbeta2 reductase activity – biochemical, NADPH fluorescence, primary screen (AID 622;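 active means fluorescence slope higher than the sample average by over 3 SD, cut at about -0.22 in these data, passing the limit was not always enough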;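 further: slope of raw intensity against log time taken from 70 to 1610 s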); details: recombinant KvBeta, 4-cyanobenzaldehyde reduction, at 10 µM, stronger effect = higher value
# Sequence of Voltage-gated potassium channel subunit beta-2 (Rattus norvegicus) (P62483 whole entry, looked up): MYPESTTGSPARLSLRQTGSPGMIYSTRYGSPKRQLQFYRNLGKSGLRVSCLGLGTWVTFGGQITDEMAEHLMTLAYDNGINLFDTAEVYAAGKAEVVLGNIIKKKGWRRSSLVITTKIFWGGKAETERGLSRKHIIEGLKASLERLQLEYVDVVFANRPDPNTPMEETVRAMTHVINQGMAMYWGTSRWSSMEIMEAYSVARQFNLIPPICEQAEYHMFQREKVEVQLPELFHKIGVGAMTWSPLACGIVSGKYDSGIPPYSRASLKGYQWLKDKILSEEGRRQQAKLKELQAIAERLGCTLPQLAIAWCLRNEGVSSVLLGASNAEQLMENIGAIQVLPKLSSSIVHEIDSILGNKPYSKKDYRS
# [5] = biological target: Voltage-gated potassium channel subunit beta-2 (Rattus norvegicus) (UniProt P62483); assay: enhancers of rat Kvbeta2 NADPH turnover – biochemical, NADPH fluorescence, primary screen (AID 623;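 active means NADPH fluorescence slope more negative than the mean of all samples by about 3 SD, 99.7% confidence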;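 further: fluorescence intensity change per second fitted from 20 to 320 s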); details: Recombinant KvBeta, NADPH fluorescence decrease slope, 10 min; at 10 µM; stronger effect = lower value
# [6] = biological target: Alpha-2C adrenergic receptor (Homo sapiens) (UniProt P18825); assay: compounds altering alpha2C-coupled GIRK flux – cell-based, HEK293 alpha2C/GIRK1/2, thallium flux, primary screen (AID 624;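 active means fluorescence slope after compound addition differing from the mean of all screened samples at 99.7% confidence, in either direction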;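 further: slope of fluorescence ratio to pre-addition baseline per second over 15 to 24 s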); details: thallium flux BTC fluorescence, at 10 µM, actives lie on both sides
# Sequence of Alpha-2C adrenergic receptor (Homo sapiens) (P18825 whole entry, looked up): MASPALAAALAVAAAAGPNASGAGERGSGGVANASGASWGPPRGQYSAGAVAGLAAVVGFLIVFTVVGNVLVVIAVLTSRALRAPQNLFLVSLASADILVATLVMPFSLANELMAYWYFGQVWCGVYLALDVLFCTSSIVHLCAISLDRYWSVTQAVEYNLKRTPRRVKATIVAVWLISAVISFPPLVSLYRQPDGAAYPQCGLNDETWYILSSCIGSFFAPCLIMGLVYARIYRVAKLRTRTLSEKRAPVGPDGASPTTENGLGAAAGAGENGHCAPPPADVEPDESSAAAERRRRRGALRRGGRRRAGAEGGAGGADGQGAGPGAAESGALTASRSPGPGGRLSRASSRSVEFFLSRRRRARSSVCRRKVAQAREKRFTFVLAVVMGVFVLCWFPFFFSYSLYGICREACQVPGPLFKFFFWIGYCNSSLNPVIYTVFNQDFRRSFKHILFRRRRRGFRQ
# [7] = blockers of RIG-like receptor reporter activation – cell-based, Sendai virus stimulus, luciferase, 10K MLSCN set, TLR/RLR signaling modifier project, primary screen (AID 602276); details: HEK293 RL24 IRF3 luciferase reporter, at 10 µM, stronger effect = higher value;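 further: firefly luciferase from ISG56 promoter only with Renilla not read in this screen; 0% = Sendai virus plus DMSO and 100% = medium plus DMSO without virus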
# [8] = TLR3 IRF3 reporter activation blockers – cell-based, poly I:C stimulus, luciferase, 10K MLSCN set, primary screen (AID 602277;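 active means inhibition of the reporter signal at or above 50%; inactive means inhibition below 50%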); details: HEK293-TLR3 RL24 IRF3 luciferase reporter, at 10 µM, stronger effect = higher value
SMILES,cell count [1],inhibition [1],inhibition of aggregation [2],nuclei count [2] [%],inhibition [3],nuclei count [3] [%],fluorescence slope [4],NADPH fluorescence slope [5],slope [6],inhibition [7],inhibition [8]
CCOc1ccccc1C1CC(=O)Nc2cc3c(cc21)OCO3 (stereo not drawn),266,14.4% (inactive),-18.8% (inactive),86.9,-9.8% (inactive),98.7,-0.38 (inactive),-4.6e-05 (inactive),0.00457 (inactive),3.25% (inactive),40.2% (inactive)
Cc1ccc(NC(=O)COS(=O)c2ccc(C)cc2)cc1 (stereo not drawn),420,5.8% (inactive),2.9% (inactive),94.3,-11.2% (inactive),125,-0.58 (inactive),-2e-05 (inactive),0.00583 (inactive),6.94% (inactive),-1.39% (inactive)
CCCCOC(=O)C1=C(C)Nc2ncnn2C1c1cccc(OC)c1OC (stereo not drawn),655,12.8% (inactive),-20.9% (inactive),113,-71.2% (inactive),111,-0.403 (inactive),-4e-05 (inactive),0.00417 (inactive),12.8% (inactive),9.22% (inactive)
COc1ccccc1C(=O)NC(C)C(c1cccs1)N1CCN(C)CC1 (stereo not drawn),547,-1.6% (inactive),0.7% (inactive),106,-38.9% (inactive),114,-0.394 (inactive),1.2e-06 (inactive),0.00389 (inactive),-13.5% (inactive),-8.87% (inactive)
CCOC(=O)Cc1csc(NC(=O)CSc2nnc(C3CC3)n2C)n1,670,-11.2% (inactive),2.2% (inactive),110,18.1% (inactive),102,-0.265 (inactive),-5.6e-05 (inactive),0.0044 (inactive),10.5% (inactive),17.5% (inactive)
O=C(O)CCC1(C(=O)O)OCCc2ccccc21 (stereo not drawn),470,2.9% (inactive),-4.2% (inactive),99.2,-99.4% (inactive),118,-0.599 (inactive),-3.7e-05 (inactive),0.00588 (inactive),8.34% (inactive),17.4% (inactive)
CCCN(CCC)C(=O)C1CCN(c2cc(C)nc3c(-c4ccc(OC)c(OC)c4)c(C)nn23)CC1,651,6.6% (inactive),-2.4% (inactive),91.7,-68.7% (inactive),124,-0.492 (inactive),-2.2e-05 (inactive),0.00708 (inactive),4.7% (inactive),7.43% (inactive)
Cn1c(=O)c2c(nc(SCCCC#N)n2Cc2c(F)cccc2Cl)n(C)c1=O,868,0.6% (inactive),9.8% (inactive),82.3,-6.8% (inactive),108,-0.589 (inactive),-6.6e-06 (inactive),0.00598 (inactive),-9.31% (inactive),7.45% (inactive)
